Experimental data reported in ChEMBL document CHEMBL1157539, “Thousands of chemical starting points for antimalarial lead identification” (Nature, 2010).

Tests used:
Format in all cases: functional
Plasmodium falciparum [1] = assay: GSK_TCMDC: Inhibition of Plasmodium falciparum 3D7 in whole red blood cells, using parasite LDH activity as an index of growth. Test compounds present at 2uM
Plasmodium falciparum [2] = assay: GSK_TCMDC: Inhibition of Plasmodium falciparum Dd2 in whole red blood cells, using parasite LDH activity as an index of growth. Test compounds present at 2uM
HepG2 = assay: GSK_TCMDC: Percent inhibition of human HepG2 cell line. Test compounds present at 10uM.

With `CCCc1cc(Cc2cnc(N)nc2N)ccc1OCCCCCC(=O)O.Cl` as the compound, how does the Inhibition (Plasmodium falciparum [1]) read?
Its Inhibition is 97%.

And the Inhibition (Plasmodium falciparum [2])?
Its Inhibition is 0%.

And the Inhibition (HepG2)?
The Inhibition was 3%.

For `Cl.O=c1cc(NCCCNCc2ccc(C(F)(F)F)s2)[nH]c2ccccc12`, which Inhibition (Plasmodium falciparum [1]) is on record?
Its Inhibition is 99%.

What about the Inhibition (Plasmodium falciparum [2]) of the same compound?
Its Inhibition is 68%.

What about the Inhibition (HepG2) of the same compound?
The Inhibition was 0%.

With `Cc1cc(N[C@@H](Cc2ccccc2)C(=O)NCc2cccc(F)c2)nc(NCCc2cccnc2)n1.O=C(O)C(F)(F)F` as the compound, how does the Inhibition (Plasmodium falciparum [1]) read?
The Inhibition was 92%.

And the Inhibition (Plasmodium falciparum [2])?
The Inhibition was 40%.

And the Inhibition (HepG2)?
The Inhibition was 18%.

With `NC1CCN(Cc2ccc(-c3ccc(-c4nc5cc(F)ccc5[nH]4)s3)cc2)C1.O=C(O)C(F)(F)F` (stereo not drawn) as the compound, how does the Inhibition (Plasmodium falciparum [1]) read?
The Inhibition was 100%.

What about the Inhibition (Plasmodium falciparum [2]) of the same compound?
The Inhibition was 98%.

And the Inhibition (HepG2)?
Its Inhibition is 32%.

Which results are given for `C=CCn1cc(C2CCN(CCCCNC(=O)c3sc(-c4ccc(C(F)(F)F)cc4)nc3CO)CC2)c2cc(OC)ccc21`?
Inhibition (Plasmodium falciparum [1]): 91%; Inhibition (Plasmodium falciparum [2]): 4%; Inhibition (HepG2): 40%

Which results are given for `Cc1noc(C)c1-c1ccc2c(Nc3ccccc3C(C)(C)C)c(C(=O)NCc3ccccc3)cnc2c1.Cl`?
Inhibition (Plasmodium falciparum [1]): 99%; Inhibition (Plasmodium falciparum [2]): 89%; Inhibition (HepG2): 20%

Which Inhibition (Plasmodium falciparum [1]) does the source give for `CCCCn1c(C(C)Oc2ccc(Cl)cc2Cl)nc2cc(S(N)(=O)=O)ccc21` (stereo not drawn) here?
The Inhibition was 94%.

What about the Inhibition (Plasmodium falciparum [2]) of the same compound?
Its Inhibition is 45%.

What about the Inhibition (HepG2) of the same compound?
The Inhibition was 24%.

How did the Inhibition (Plasmodium falciparum [1]) turn out when `Br.CCCCCCn1c2c(c(=N)c3c1CCC3)CCC2` was run?
Its Inhibition is 97%.

What about the Inhibition (Plasmodium falciparum [2]) of the same compound?
Its Inhibition is 83%.

And the Inhibition (HepG2)?
The Inhibition was 32%.

With `O=C(CN1CCN(C(=O)c2ccco2)CC1)Nc1ccc(Br)cc1Cl` as the compound, how does the Inhibition (Plasmodium falciparum [1]) read?
Its Inhibition is 88%.

And the Inhibition (Plasmodium falciparum [2])?
The Inhibition was 79%.

And the Inhibition (HepG2)?
The Inhibition was 10%.

`CN1CCN(CC(=O)Nc2cccc(-c3cccc(-c4nc5ccccc5[nH]4)c3)c2)CC1` was tested. Which Inhibition (Plasmodium falciparum [1]) did it give?
Its Inhibition is 90%.

What about the Inhibition (Plasmodium falciparum [2]) of the same compound?
Its Inhibition is 27%.

And the Inhibition (HepG2)?
The Inhibition was 11%.

`COc1cc(NC(=O)c2ccc(-c3ccccc3)cc2)ccc1OCCCN1CCC(c2ccccc2)CC1.Cl` was tested. Which Inhibition (Plasmodium falciparum [1]) did it give?
The Inhibition was 100%.

What about the Inhibition (Plasmodium falciparum [2]) of the same compound?
The Inhibition was 30%.

What about the Inhibition (HepG2) of the same compound?
The Inhibition was 46%.
